Tau fibril FP = inhibitors of human tau fibril formation; AID 1468; Potency, µM (series often up to 57.7 µM), for the others: top-dose activity, negative = inhibition, most hits filed as inhibitors; K18 P301L tau heparin fibrillization, Alexa594 FP, 6 h; hit rate 0.39% among 280,000; P10636; note: nearly all actives have a fitted effect of over 55% in size
Target sequence (P10636 561-689 P618L limits assumed): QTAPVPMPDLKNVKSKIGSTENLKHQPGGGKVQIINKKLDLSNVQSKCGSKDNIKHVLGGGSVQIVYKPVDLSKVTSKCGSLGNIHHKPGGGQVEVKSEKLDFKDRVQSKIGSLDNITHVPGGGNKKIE
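Steps: dispense K18 P301L tau (15 uM plus 0.24 uM Alexa 594 tracer, final) in pH 7 sodium acetate; add compound; add heparin (20 uM final); incubate 6 hr, 37 C; add ThT (30 uM final); after 1 hr ambient, read FP.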
TexasRed fluor = Texas Red fluorescence interference in TRb-SRC2 counter-screen; Potency, µM (doses to about 106 µM), inactives show at the highest dose fluorescence change, negative = quenching; AID 1479; hit rate 0.29% among 280,000; TRb/SRC2 Texas Red total fluorescence interference; active = well fitted curve in either direction with a large enough effect; inconclusive = small, poorly fitted or top-dose-only effect
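Human TRβ ligand-binding domain (0.6 uM) and Texas Red SRC2 peptide (20 nM) in Tris buffer with 1 uM T3 and 5% DMSO were incubated with pinned compound for 5 hr at ambient temperature. Total fluorescence was computed as S + 2P (555/632 nm).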
Tau ThT inhib = blocks human tau fibril formation measured by thioflavin T; hit rate 2.1% among 270,000; Potency, µM (highest dose often 57.4 µM), for the others: at the highest dose activity, negative = inhibition, hits mostly inhibitors; P10636; recombinant tau K18 P301L, heparin-induced fibrillization, ThT fluorescence; AID 1460; note: nearly all actives have a fitted effect of over 55% in size
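Fibril formation assay: tau K18 P301L at 15 uM with trace Alexa 594 label, heparin inducer 20 uM, pH 7 sodium acetate buffer, 37 C for 6 hr; endpoint ThT signal.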
Tau fluor cs = counter-screen for tau fibril formation inhibitors | hit rate 0.93% among 280,000 | Potency, µM (series often up to 57.7 µM), for inactives: top-dose activity change, negative = decrease | AID 1463 | tau K18 P301L (four-repeat tau fragment) Alexa594 fluorescence, heparin fibrillization; note: nearly all actives have a fitted effect of over 55% in size
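Human K18 P301L tau (15 uM unlabeled plus 0.24 uM Alexa 594-labeled, final) in 100 mM sodium acetate pH 7 was mixed with compound and 20 uM heparin and incubated 6 hr at 37 C.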
RGS12 GoLoco inh = blocks human Gai1 binding to RGS12 GoLoco peptide, red readout; P63096; Gai1:RGS12 GoLoco peptide FP, rhodamine, 10 min; Potency, µM (top dose mostly 61.6 µM), for inactives: at the highest dose activity, negative = inhibition, hits mostly inhibitors; hit rate 0.44% among 230,000; AID 880; active = well fitted inhibition curve with a large enough effect, not every such curve was filed as active; inactive = no such curve, though single readings can be large or run the other way; note: nearly all actives have a fitted effect of over 30% in size
Target sequence (P63096 whole entry, looked up): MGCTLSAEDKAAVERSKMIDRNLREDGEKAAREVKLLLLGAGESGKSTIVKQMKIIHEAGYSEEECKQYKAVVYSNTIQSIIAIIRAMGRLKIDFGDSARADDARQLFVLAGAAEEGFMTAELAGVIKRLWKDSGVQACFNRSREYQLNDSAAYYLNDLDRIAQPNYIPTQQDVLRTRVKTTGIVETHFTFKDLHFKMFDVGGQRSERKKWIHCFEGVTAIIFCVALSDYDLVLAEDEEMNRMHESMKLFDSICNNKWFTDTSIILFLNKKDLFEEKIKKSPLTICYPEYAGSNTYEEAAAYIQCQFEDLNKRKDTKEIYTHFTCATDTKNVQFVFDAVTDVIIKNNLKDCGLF
TRb SRC2 PPI = inhibitors of human thyroid hormone receptor beta-SRC2 interaction | P10828 | TRbeta-SRC2 peptide binding, fluorescence polarization; receptor liganded with 1 µM T3 | Potency, µM (top dose mostly 106 µM), for inactives: at the top dose activity change, negative = inhibition, actives largely listed as inhibitors | hit rate 0.065% among 280,000 | AID 1469;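 note: plate controls were bound peptide for no effect and peptide without receptor for full effect; nearly all actives have a fitted effect of over 50% in size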
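Assay buffer: 20 mM Tris-HCl, 100 mM NaCl, 10% glycerol, 1 mM EDTA, 0.01% NP-40, 1 mM DTT, 1 uM T3, 5% DMSO; TRb LBD 0.6 uM, Texas Red SRC2 20 nM; FP after 5 hr.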
* marks the source's active call; other numbers are inactive results; ? = inconclusive; · = no result given; ! = not confirmed by another sample; [ ] = remark or other dose. Most compounds without a hit are left out; they make up all but 3.2% or so of the library. Unless noted, calls come from the whole dose curve; as a rule, active = well fitted curve in the direction sought with a large enough effect; inconclusive = small, poorly fitted or top-dose-only effect, or another doubt; inactive = no such curve, though single readings can be large; an effect the other way counts as inactive or inconclusive. Unless noted, % is set by controls: 0 for no effect and ±100 for the full control effect; potency is the fitted concentration of half-maximal effect.

SMILES	Tau fibril FP	TexasRed fluor	Tau ThT inhib	Tau fluor cs	RGS12 GoLoco inh	TRb SRC2 PPI
O=C1NC(=O)C(=Cc2ccc(-c3ccccc3[N+](=O)[O-])o2)C(=O)N1	1%	-7%	·	-7%	7%	4%
C[C@]1(C(=O)O)CCC[C@]2(C)c3cc(O)ccc3CC[C@@H]12	1%	0%	-7%	-3%	2%	-3%
O=c1[nH]c(=S)n(C2CC2)c(O)c1/C=N/Nc1cccc2ccccc12	?	-1%	11µM*	?	·	-1%
c1ccc2cc(CC3=NCCN3)ccc2c1	-3%	1%	-4%	-12%	5%	10%
CC1=CC(=O)NP(=O)(Oc2ccc3ccccc3c2)N1 (stereo unspecified)	0%	-3%	-4%	-2%	13µM*	5%
CN(C)c1ccc(NC(=O)c2sc3nc4c(cc3c2N)N2CCC4CC2)cc1	-7%	14µM*[quencher]	?	?	·	-8%
CCC[CH2][Sn]([Cl])([CH2]CCC)[CH2]CCC	·	1%[201 µM]	·	·	·	8%[201 µM]
O=C(CCN1CC2CCC(CC2)C1)c1cccs1	·	·	·	·	4%[14.2 µM]	·
CCC1(CCCC(=O)c2ccc(F)cc2)C(=O)NC(=S)NC1=O	-2%	-1%	1%	-1%	2µM*	6%
O=C1NC(=S)NC(=O)C1=Cc1cccc2cc3ccccc3cc12	-16%	-5%	11µM*	16µM*[quencher]	-7%[14.2 µM]	-9%
CCS(=O)(=O)c1cccnc1S(=O)(=O)NC(=O)Nc1nc(OC)cc(OC)n1	·	-4%[201 µM]	·	·	·	0%[201 µM]
CC1CCCC(C2(O)C(=O)Nc3ccccc32)C1=O (stereo unspecified)	0%	-1%	0%	6%	14µM*	-14%
Cc1ccc(N2C(=O)NC(=O)/C(=C\c3cccn3C(C)(C)C)C2=O)cc1	-2%	0%	?	-13%	0%	-9%
O=c1[nH]c(=S)[nH]c(O)c1N=Nc1ccc(S(=O)(=O)N2CCOCC2)cc1	-7%	-8%	?	-7%	-2%	-12%
CCCCCCCCCCCC[N+](C)(C)CCOc1ccccc1	·	1%	·	·	16%	-19%
CCN1C(=O)C(=Cc2ccc(C)s2)C(=O)N(CC)C1=S	?	-2%	14µM*	-29%	-22%	-5%
CS/C(C)=N/OC(=O)N(C)SN(C)C(=O)O/N=C(\C)SC	·	5%[201 µM]	·	·	·	0%[201 µM]
CC(=O)OC1CC(OC(C)=O)[C@]2(C)C(CC(OC(C)=O)[C@]3(C)C2CC[C@@]2(C)C(c4ccoc4)C[C@H]4O[C@]432)C1(C)C (stereo partly specified)	-7%	-3%	-2%	-13%	11%	-7%
COc1ccc(OC)c(N2C(=O)NC(=O)/C(=C\c3ccc([N+](=O)[O-])s3)C2=O)c1	?	16%	11µM*	?	193%	?
CC(C)=C[C@H]1[C@@H](C(=O)OCc2cc3c(cc2Cl)OCO3)C1(C)C	·	·	·	·	4%[14.2 µM]	·
COC(=O)[C@@H]1[C@@H](C(=O)OC)C2(c3ccccc3-c3ccccc32)N(c2ccc(Cl)cc2)N1C#N	?	-4%	25µM*	-15%	1%	-9%
CCCCN1C(=O)/C(=C/c2ccc(N(C)C)cc2)C(=O)N(Cc2ccco2)C1=O	-12%	40µM*[fluorescent]	?	-11%	157%	?
COc1ccc2oc(=O)c(C(=O)NCCc3c(C)[nH]c4ccc(F)cc34)cc2c1	?	3%	?	7.9µM*[quencher]	·	3%
Cc1cc(C=C2C(=O)NC(=S)NC2=O)c(C)n1-c1ccc2c(c1)OCO2	-8%	28184µM*[quencher]	14µM*	?	46%	-9%
Cc1ccc(NC(=O)Cn2cc(C(=O)c3ccccc3)c3ccccc32)cc1	-19%	0.025µM*[quencher]	5%	?	·	-15%
SMILES	Tau fibril FP	TexasRed fluor	Tau ThT inhib	Tau fluor cs	RGS12 GoLoco inh	TRb SRC2 PPI
c1ccc(C2CC2)c(OCC2=NCCN2)c1	6%	45µM*![fluorescent]	1%	-1%	-1%	?
COc1cc(C=C2C(=O)NC(=O)NC2=O)ccc1O	-3%	-1%	?	-20%	-1%	3%
CN1CCc2nc(N)c(C#N)c(-c3ccccc3)c2C1	-5%	-7%	?	-14%	-15%	-5%
CCC(C)NC(=O)c1c(N)n(Cc2ccc3c(c2)OCO3)c2nc3ccccc3nc12 (stereo unspecified)	?	-3%	20µM*	?	-10%	-28%
COC(=O)C[C@]1(C(=O)OC)CN(C#N)N(c2ccc(Cl)cc2)C12c1ccccc1-c1ccccc12	?	-4%	14µM*	-20%	-7%	-3%
CCSCc1ccccc1OC(=O)NC	·	-2%[201 µM]	·	·	·	-3%[201 µM]
NCC(O)c1cc(O)c(O)cc1F (stereo unspecified)	?	3%	11µM*	-28%	5%	1%
COc1ccc(-c2cnnn2-c2ccc(NC(=O)c3ccc(S(=O)(=O)N(C)C)cc3)cc2)cc1	-14%	-2%	1%	?	·	1%
CC(C)(C)c1cc(C=C(C#N)C#N)cc(C(C)(C)C)c1O	?	-1%	16µM*	?	10%	-6%
CSC1=N[C@@](C)(c2ccccc2)C(=O)N1Nc1ccccc1	·	-2%[201 µM]	·	·	·	1%[201 µM]
O=S(=O)(O)C(F)(F)C(F)(F)C(F)(F)C(F)(F)C(F)(F)C(F)(F)F	·	-3%[201 µM]	·	·	·	-3%[201 µM]
CCCN(CC)CC1COC2(CCC(C(C)(C)C)CC2)O1 (stereo unspecified)	·	0%[201 µM]	·	·	·	2%[201 µM]
O=C1C=C2C(=CCOC2O)O1 (stereo unspecified)	2µM*	3%[201 µM]	2.2µM*	-19%	-1%	5%[201 µM]
O=[N+]([O-])c1ccc(N2CCCCCC2)c2ncccc12	-4%	-3%	16µM*	-28%	26%	2%
O=c1[nH]c(=O)n(CCC2=CCCCC2)c(O)c1/C=N/Nc1ccccc1	5%	7%	11%	8%	135%	5%
CCN(CC)C(=O)SCc1ccc(Cl)cc1	·	-2%[201 µM]	·	·	·	3%[201 µM]
CC[N+](C)(CC)CCCCOc1ccc2c(c1)C(=O)c1cc(OCCCC[N+](C)(CC)CC)ccc1-2	-6%	-6%	?	-11%	11µM*	-2%
CN1CCN(c2ccc(N)cc2)CC1	?	0%	25µM*	?	0%	-16%
CN1CCN(Cc2nc3ccccc3n2C)CC1	-2%	1%	-10%	-3%	4%	-15%
O=c1cc(C(F)(F)F)c2cc3c4c(c2o1)CCCN4CCC3	-4%	3%	6%	-20%	13µM*	-6%
O=C1NC(=O)N(Cc2ccccc2)C(=O)/C1=C\N1CCCc2ccccc21	10%	-4%	0%	4%	-9%	3%
Cc1c(C)n(O)c2ccc3nonc3c12	?	0%	32µM*	-29%	1%	4%
O=C1NC(=O)N(Cc2ccccc2Cl)C(=O)/C1=C/N1CCOCC1	?	-5%	18µM*	-23%	14%	-5%
